High-throughput results: PubChem, National Center for Advancing Translational Sciences (NCATS)
HCV inh: HCV inhibition. Huh7.5.1 HCVcc-Cre infection, luciferase reporter, 44 h. Potency, µM (titrated, usually from 41.8 µM), most hits filed as inhibitors. 3.4% of 340,000 active. AID 651820; active = well fitted inhibition curve with a large enough effect; inconclusive = small, poorly fitted or top-dose-only effect, or another doubt; inactive = no such curve, though single readings can be large or run the other way
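Luciferase read-out (15 sec integration) after a 15 min room-temperature substrate step quantifies HCVcc-Cre infection. Cells, 1,000 per well, had compound added 4 h post-plating, then virus at ~0.5 moi, and were cultured 44 h.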
Marburg entry inh: inhibitors of Marburg virus binding or cell entry; Marburg virus pseudotyped entry inhibition, cell reporter; Potency, µM (highest dose often 37.8 µM), actives largely listed as inhibitors; 1.8% of 300,000 active; AID 540276; calls by dose curve; tested in HEK293 cells
Cycloheximide cs: counter-screen for Shiga toxin inhibitors: cycloheximide protein synthesis inhibition. 12% of 300,000 active. cell reporter, cycloheximide protein synthesis inhibition counterscreen. max response, %; in the data active = max response mostly above about 13%, no sharp cut-off; inactive = mostly below about 14%; also: read at 38.3 µM for the half of the compounds with a filed dose
LASV entry inh: inhibitors of Lassa virus binding or cell entry | Potency, µM (titrated, usually from 37.9 µM), actives largely listed as inhibitors | 1.2% of 300,000 active | Lassa virus pseudotype entry inhibition, cell reporter; calls by dose curve; tested in HEK293 cells; also: nearly all actives have a fitted effect of over 50% in size
FMDV inh: foot and mouth disease virus antiviral activity. FMDV antiviral cell-based qHTS. 1.2% of 410,000 active. Potency, µM (highest dose often 57.9 µM), usual class: inhibitors. AID 1159524; calls by dose curve; tested in HEK293T cells; also: read-out not given here; nearly all actives have a fitted effect of over 45% in size
Shiga inhibitor: Shiga toxin inhibition; Vero cells, Shiga toxin protein synthesis inhibition reporter; inhibition, % at 38.7 µM; 9.2% of 290,000 active; in the data active = inhibition mostly above about 28%, no sharp cut-off; inactive = mostly below about 43%
Numbers stand for hits. This is a sample that favours compounds with a hit; in the whole collection about 13% have one here.

What do the screens show for `Cc1nc(NC(=O)c2cnccn2)ccc1Br`?
HCV inh: inactive; Marburg entry inh: inactive; Cycloheximide cs: 43; LASV entry inh: inconclusive; FMDV inh: inactive; Shiga inhibitor: 107

How did Cc1nc2ccc(NC(=O)c3ccc4ccccc4n3)cc2s1 do in these assays?
HCV inh: inconclusive; Marburg entry inh: inconclusive; Cycloheximide cs: 27.5; FMDV inh: inactive; Shiga inhibitor: 101.6

How did CC1(C)Cc2cccc(OCC(=O)NCc3ccc(F)cc3)c2O1 do in these assays?
HCV inh: inactive; Marburg entry inh: inconclusive; LASV entry inh: inactive; FMDV inh: inactive

What do the screens show for `FC(c1nc2ccccc2[nH]1)C(F)(F)F` (centres undefined)?
HCV inh: inactive; Marburg entry inh: inactive; Cycloheximide cs: inactive; LASV entry inh: inactive; FMDV inh: inactive; Shiga inhibitor: inactive

How did COc1ccc(NC(=O)n2ncc3c(C)cccc32)cc1 do in these assays?
HCV inh: inactive; Cycloheximide cs: 59; FMDV inh: inactive; Shiga inhibitor: 128

How did O=c1cc(CN2CCN(c3ccc(F)cc3)CC2)nc2sccn12 do in these assays?
HCV inh: inactive; Marburg entry inh: inactive; Cycloheximide cs: inactive; LASV entry inh: inactive; FMDV inh: inactive; Shiga inhibitor: inactive

What do the screens show for `O=C(Nc1nc2c(F)c(F)c(F)cc2s1)c1ccco1`?
HCV inh: inactive; Marburg entry inh: inconclusive; Cycloheximide cs: 29.4; LASV entry inh: inactive; FMDV inh: inactive; Shiga inhibitor: 103.0

Results for COc1ccc(C(C)=O)cc1COC(=O)c1ccc2c(c1)OCCO2 ?
HCV inh: 11µM; FMDV inh: inactive

What do the screens show for `CC(=O)N1CCN(S(=O)(=O)c2cccc(C(=O)Nc3nc4c(s3)CCCC4)c2)CC1`?
HCV inh: inconclusive; Marburg entry inh: inconclusive; Cycloheximide cs: inactive; LASV entry inh: inactive; FMDV inh: inactive; Shiga inhibitor: inactive

Results for COc1ccc(-c2noc(CCN3C(=O)c4ccccc4C3=O)n2)cc1OC ?
HCV inh: inactive; Marburg entry inh: inactive; Cycloheximide cs: inactive; LASV entry inh: inactive; FMDV inh: inactive; Shiga inhibitor: inactive

What do the screens show for `Cc1cc(N(C)C)c(C#N)c(=O)[nH]1`?
HCV inh: inactive; Marburg entry inh: inactive; Cycloheximide cs: inactive; LASV entry inh: inactive; FMDV inh: inactive; Shiga inhibitor: inactive

How did CCCCOc1cccc(-c2nnc(N)s2)c1 do in these assays?
HCV inh: inactive; Marburg entry inh: inactive; Cycloheximide cs: 25; LASV entry inh: inactive; FMDV inh: inactive; Shiga inhibitor: inactive

How did Cc1ccc(C2=NC3(CCCC3)NC2=S)cc1 do in these assays?
HCV inh: inactive; Marburg entry inh: inactive; Cycloheximide cs: 21.5; LASV entry inh: inconclusive; FMDV inh: inactive; Shiga inhibitor: inactive

Results for O=C(Nc1ccc(NC(=O)C2CCCCC2)nc1)c1ccco1 ?
HCV inh: inactive; Marburg entry inh: inactive; Cycloheximide cs: 52; LASV entry inh: inconclusive; FMDV inh: inactive; Shiga inhibitor: 66

Results for N#Cc1ccc(NC(=O)COC(=O)c2ccc(F)c(S(=O)(=O)N3CCOCC3)c2)cc1 ?
HCV inh: inactive; FMDV inh: inactive

How did CCCC(=O)NC1=C(C#N)C2(CCCCC2)Cc2ccccc21 do in these assays?
HCV inh: inactive; Marburg entry inh: inactive; Cycloheximide cs: inactive; LASV entry inh: inactive; FMDV inh: inactive; Shiga inhibitor: inactive

How did O=C(COC(=O)c1c(Cl)cccc1Cl)NC1CCCCC1 do in these assays?
HCV inh: inconclusive; Marburg entry inh: inactive; Cycloheximide cs: inactive; LASV entry inh: inconclusive; FMDV inh: inactive; Shiga inhibitor: inactive

Results for Cc1noc(NS(=O)(=O)c2ccc(NC(=O)c3cccc(S(=O)(=O)N(C)c4ccccc4)c3)cc2)c1C ?
HCV inh: inactive; FMDV inh: inactive

Results for Cc1ccc2nc(-c3ccncc3)[nH]c2c1 ?
HCV inh: inactive; Marburg entry inh: inconclusive; Cycloheximide cs: 47; LASV entry inh: inactive; FMDV inh: inactive; Shiga inhibitor: 83

What do the screens show for `O=C(Nc1ccc(Cl)cc1)OCCN1CCN(Cc2ccccc2)CCC1=O`?
Cycloheximide cs: 34.1; Shiga inhibitor: active
